# Only some compounds are listed: those with a hit (about 9.6% of all), similar ones and a draw of the others.
# USP17 inh: blocks human USP17 ubiquitin-rhodamine cleavage | purified USP17, Ub-rhodamine cleavage fluorescence, 3 h | hit rate 6.5% among 47,000 | inhibition, % at 50 µM | AID 1645855
# Target sequence (A8MUK1 whole entry, looked up): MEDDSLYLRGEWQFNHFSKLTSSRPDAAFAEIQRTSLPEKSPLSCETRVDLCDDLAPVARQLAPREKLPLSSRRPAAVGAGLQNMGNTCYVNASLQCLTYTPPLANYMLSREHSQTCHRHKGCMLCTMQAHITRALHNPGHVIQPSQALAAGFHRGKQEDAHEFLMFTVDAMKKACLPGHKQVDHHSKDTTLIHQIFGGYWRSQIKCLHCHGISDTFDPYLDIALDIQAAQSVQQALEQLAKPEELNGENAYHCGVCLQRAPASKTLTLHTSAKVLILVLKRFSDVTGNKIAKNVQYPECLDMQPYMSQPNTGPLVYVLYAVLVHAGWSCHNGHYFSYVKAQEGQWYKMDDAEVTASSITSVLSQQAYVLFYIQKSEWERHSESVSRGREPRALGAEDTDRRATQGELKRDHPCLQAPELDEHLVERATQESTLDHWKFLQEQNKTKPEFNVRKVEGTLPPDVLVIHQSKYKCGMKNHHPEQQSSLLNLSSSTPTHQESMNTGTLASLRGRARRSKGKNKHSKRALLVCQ
# USP30 block: blocks human USP30 ubiquitin-rhodamine cleavage; Q70CQ3; purified USP30, Ub-rhodamine cleavage fluorescence; inhibition, % at 25 µM; hit rate 5.3% among 47,000; AID 1645860
# The depositor's hits bear a star; i = inactive; x = no result shown. Cut-off read from the data, not from the text of the source: active = inhibition above about 30%; inactive = the rest.
SMILES,USP17 inh,USP30 block
O=C(C1CC1)N1CCc2cc(S(=O)(=O)NCC3COc4ccccc4O3)ccc21 (stereo not drawn),-5.7,-5.7
Cc1onc(-c2c(Cl)cccc2Cl)c1C(=O)N1CC=CCC1,3.9,-0.6
CCn1c(=O)n(CC(=O)c2ccccc2F)c2c(C(N)=O)nc(-c3ccco3)nc21,25.6,-105.8
CCOc1ccc(C2CCCN2Cc2nc(N)nc(Nc3ccccc3C)n2)cc1 (stereo not drawn),-16.3,-108.9
O=C1CC(C(=O)Nc2ccccc2)N=C(N2CCN(c3ccccc3F)CC2)N1 (stereo not drawn),2.4,33.2*
Cc1nn(-c2ccccc2)c2c1C(c1cccnc1)c1c(ncn3nc(-c4cccc5ccccc45)nc13)O2 (stereo not drawn),16.2,23.8
C[C@]12C(=O)N(Cc3ccccc3F)CC(=O)N1CCc1c2[nH]c2ccccc12,-4.5,5.0
O=C(Cn1nnc2ccccc21)Nc1nc(-c2ccc3c(c2)CCN3C(=O)c2ccccc2F)cs1,54.3*,11.5
O=S(=O)(c1ccc(F)cc1F)N1CCN=C1N1CCCCC1,23.5,2.2
COc1cc(NC(=O)Cc2csc(NC(=O)c3ccc(=O)[nH]c3)n2)cc(OC)c1OC,4.1,-56.9
CCOc1ccc(NC(=O)Cn2c(-c3ccccc3)cc(C(C)=O)c2C)cc1,x,36.6*
O=C(c1cnccn1)N1CCCCC1c1nc(-c2ccc(F)cc2)no1 (stereo not drawn),-3.3,2.1
CCN(Cc1ccncc1)[C@@H]1CN(S(=O)(=O)N(C)C)C[C@H]1O,-43.5,-150.7
O=C(O)CC1C(=O)Nc2c(O)cccc21 (stereo not drawn),-3.9,11.5
Cn1nc(C2CCN(C(=O)COc3ccccc3F)CC2)c2nccnc21,-8.6,-5.2
CCOc1ccccc1NC(=O)c1ccc(COc2ccc(F)cc2)o1,-29.7,-60.3
CN1[C@@H](CCC(=O)N2CCC(O)CC2)CNC(=O)[C@@H]2[C@H]1CCN2Cc1ccc(O)cc1,-24.2,55.5*
Cc1ccc(N2CCN(C3=NC(C(=O)Nc4ccccc4)CC(=O)N3)CC2)cc1 (stereo not drawn),20.2,27.6
CC(C)CC(=O)Nc1ccc(C(=O)COc2ccc(C(=O)c3ccc(F)cc3)cc2)cc1,-19.4,-260.1
COc1ccc(N2CCn3c(SCC(=O)Nc4ccccc4)nnc32)cc1,26.2,42.7*
Cc1nc2cc(N3CC(C(=O)Nc4cccc(C)c4C)CC3=O)ccc2o1 (stereo not drawn),17.7,32.8*
Cc1nn(C)c(C)c1S(=O)(=O)N1CCN(C(=O)Cc2ccc(Cl)cc2)CC1,-1.7,-17.4
CCn1cc(-c2nc(-c3ccccc3)no2)c(=O)c2cc(F)ccc21,67.3*,11.2
O=C(Nc1nc2ccc(F)cc2s1)c1cccc2c(Br)cccc12,32.6*,23.1
COc1ccc(CCNC(=O)c2cn(-c3ccc(F)cc3)nn2)cc1OC,34.2*,61.5*
SMILES,USP17 inh,USP30 block
CCn1c(=O)c2ccccc2n(Cc2nc(-c3ccccc3)no2)c1=O,7.7,5.2
C[C@H]1CN(C(=O)C2CCCCC2)C[C@@H]1c1nc(-c2ccncc2)no1,-23.1,20.3
Cc1ccc(NS(=O)(=O)c2cc(C(=O)NCc3ccco3)ccc2Cl)cc1,-5.2,-21.0
Cc1cc(NC(=O)CSc2nnc(-c3cccc(Cl)c3)o2)no1,49.2*,13.2
Cc1cc(C)c2[nH]c3c(c(=O)c2c1)CN(CC(=O)NCc1ccccc1)CC3,-21.7,-26.7
Cc1nn(Cc2ccccc2)c(C)c1CN1CCC2(CC1)Nc1ccccc1C1=NCCN12,-37.9,-114.0
Cc1ccc(CNC(=O)CN2C(=O)C3CCCN3C(=O)c3cccc(C)c32)cc1 (stereo not drawn),-3.3,-14.2
CCc1ccc(-c2nc(SCC(=O)c3c(N)n(C4CC4)c(=O)[nH]c3=O)n[nH]2)cc1,43.6*,-242.0
COc1cc(C#N)c(NC(=NCc2ccc(F)cc2)SC)cc1OC,53.4*,47.6*
Cc1ccccc1-c1noc2ncnc(NCc3ccco3)c12,0.1,5.6
CSCC[C@H](NC(=O)c1sc2ccccc2c1Cl)c1nnc2ccccn12,5.3,3.1
CC(OC(=O)c1cc(=O)[nH]c2ccccc12)C(=O)Nc1ccc(F)cc1Cl (stereo not drawn),44.7*,12.2
Cc1c(Cl)ccc2c(=O)c3c([nH]c12)CCN(CC(=O)NCc1ccc2c(c1)OCO2)C3,48.8*,-51.3
CN1C(=O)N[C@@H](c2ccc(C(=O)O)cc2)[C@@H]2CCCO[C@@H]21,4.1,-4.6
COc1cc(C2CC(=O)Oc3n[nH]c(-c4ccccc4)c32)cc(OC)c1OC (stereo not drawn),6.8,4.2
COc1cccc(Nc2cc(C(=O)Nc3ccccc3)ccn2)c1,36.1*,9.6
CCOc1ccccc1-c1nc(-c2cn(Cc3ccc(F)cc3)nn2)no1,63.7*,58.2*
O=S(=O)(c1ccc(F)cc1)N1CCN(c2nnnn2-c2ccccc2)CC1,-5.4,-11.6
Cc1occc1-c1nnc(SC(C)C(=O)Nc2ccc(F)cc2)o1 (stereo not drawn),6.2,6.7
COc1ccc2nc(Nc3nc(-c4cnc(N5CCOCC5)nc4C)cc(=O)[nH]3)nc(C)c2c1,52.0*,9.8

# Source: PubChem (Buhrlage Lab, Dana-Farber Cancer Institute and Novartis Institutes for BioMedical Research (Cambridge, Mass))
